According to PubChem BioAssay (NCI):
Compounds without any hit were thinned out: in the full panel of roughly 83,000, 20% have a hit.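 Percent growth is the endpoint: 0 to 100 indicates growth inhibition (40 means 60% inhibition), 0 means no net growth, and negative values indicate cell death.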 Calls of active or inactive are those of the source. The calls were made as follows: active = growth percent below 10; inactive = the rest.

What was measured:
Test in all cases: NCI-60 one-dose screen, 48 h (100 = growth as untreated, 0 = no growth, -100 = all killed)
Settings in all cases: 10 µM unless noted
[1] = system: NCI-H23 lung
[2] = system: NCI-H226 lung
[3] = system: NCI-H322M lung
[4] = system: HOP-62 NSCLC
[5] = system: HOP-92 NSCLC
[6] = system: NCI-H522 lung
[7] = system: A549/ATCC NSCLC
[8] = system: 786-0 renal
[9] = system: COLO 205 colon
[10] = system: DU-145 prostate
[11] = system: K-562 leukemia
[12] = system: MALME-3M melanoma
[13] = system: MDA-MB-231 breast
[14] = system: SF-268 CNS
[15] = system: SF-295 CNS
[16] = system: SF-539 CNS
[17] = system: M14 melanoma
[18] = system: RXF 393 renal
[19] = system: UACC-257 melanoma
[20] = system: NCI-H460 lung

Measured: growth

COC(=O)[C@@H](C)C[C@H](Cc1cn(C)c2ccccc12)NC(=O)c1csc([C@@H](C[C@H](C(C)C)N(C)C(=O)[C@@H](NC(=O)[C@H]2CCCCN2C)C(C)C)OC(C)=O)n1
active: [4] 7.44% | [6] -7.69% | [8] 6.49% | [9] -58.9% | [11] 6.65% | [13] 5.09% | [15] -0.0499% | [16] -8.57% | [17] -10.2%
inactive: [1] 31.9% | [2] 18% | [3] 37.8% | [5] 25.7% | [7] 15.3% | [10] 12.4% | [12] 50.4% | [14] 16.6%

CCOP(=O)(Cc1ccc(C#N)cc1)OCC
inactive: [1] 99.9% | [2] 108% | [3] 104% | [4] 98.5% | [5] 76.9% | [7] 91.2% | [8] 101% | [9] 108% | [10] 116% | [11] 100% | [12] 108% | [13] 100% | [18] 115% | [14] 112% | [15] 108% | [16] 109% | [19] 88.8% | [17] 101%

CN(C)C(=O)Oc1ccc(Br)cc1
inactive: [1] 102% | [2] 101% | [4] 93% | [20] 104% | [5] 107% | [6] 95.6% | [7] 100% | [8] 98.6% | [9] 102% | [10] 107% | [11] 96.5% | [12] 98% | [13] 105% | [18] 107% | [14] 110% | [15] 91.3% | [16] 108% | [19] 95% | [17] 104%

C=CC12CCN(CC1)C(C(O)c1ccnc3ccc(OC)cc13)C2 (stereo unspecified)
active: [9] -91.5%
inactive: [1] 100% | [2] 89.3% | [3] 93.2% | [4] 97.5% | [5] 75.2% | [6] 89% | [7] 76.1% | [8] 79% | [10] 107% | [11] 17.6% | [12] 26.2% | [13] 51.2% | [18] 45.9% | [14] 83.7% | [15] 72.3% | [16] 89.8% | [19] 52.4% | [17] 72.3%

Cn1cc(C=O)c2nccnc21
inactive: [1] 94.9% | [2] 120% | [3] 123% | [4] 113% | [5] 82% | [6] 78.2% | [7] 96.8% | [8] 119% | [10] 118% | [11] 101% | [12] 106% | [13] 111% | [18] 112% | [14] 123% | [15] 101% | [16] 108% | [19] 102% | [17] 120%

COc1cc(/C=C\c2cc(OC)c(OC)c(OC)c2)cc(NS(=O)(=O)c2cccc(Cl)c2)c1OC
inactive: [1] 22.9% | [2] 51.8% | [3] 50% | [4] 63.2% | [5] 47% | [7] 21.4% | [11] 11.2% | [12] 112% | [13] 27% | [18] 37.8% | [15] 13.8% | [19] 57.3%
active: [8] 6.56% | [9] -68.2% | [10] -31.6% | [14] -2.74% | [16] -0.958% | [17] 9.89%

C=CC[Se]C(=O)c1ccccc1OC(C)=O
inactive: [2] 28.1% | [5] 15.2% | [6] 47.1% | [9] 36% | [11] 46.8% | [12] 30.9% | [14] 27.1%
active: [1] -21.6% | [3] -17% | [4] -7.57% | [7] 0.797% | [8] -7.14% | [10] 1.76% | [13] -25.5% | [18] -21% | [15] -29.4% | [16] -82.4% | [19] 5.44% | [17] -6.78%

CNCc1cccnc1
inactive: [1] 104% | [2] 101% | [3] 113% | [4] 114% | [5] 108% | [6] 84.2% | [7] 97.6% | [8] 107% | [9] 122% | [10] 111% | [12] 124% | [13] 126% | [18] 121% | [14] 104% | [15] 95.5% | [16] 112% | [19] 105% | [17] 117%
